From the supplement of paper PMC8728848
The entries come from a sample that favours the strongest signals as a whole.

Key:
Test in all cases: glycan array binding signal (z-score within array); higher = stronger binding
Conditions in all cases: glycan notation: IUPAC condensed, linker removed
[1] = target: Fuc(a1-2)Gal(b1-3)GalNAc(b1-4)[Neu5Ac(a2-3)]Gal(b1-4)Glc
In short: (§1)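 Glycan array binding is given as a within-array Z-score, which can be read as non-binding when negative. The arrays, 3228 of them, came from the Consortium for Functional Glycomics database and were retained only where the protein sequence was available. Z-scores were averaged across arrays of the same protein sequence at different concentrations or buffers and across linkers.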

Fuc(a1-2)Gal(b1-3)GlcNAc = target: Fuc(a1-2)Gal(b1-3)GlcNAc
In short: as §1

[2] = target: Fuc(a1-2)Gal(b1-3)GlcNAc(b1-3)Gal(b1-4)Glc
In short: as §1

[3] = target: Fuc(a1-2)Gal(b1-3)[Fuc(a1-4)]GlcNAc(b1-2)Man(a1-3)[Fuc(a1-2)Gal(b1-3)[Fuc(a1-4)]GlcNAc(b1-2)Man(a1-6)]Man(b1-4)GlcNAc(b1-4)[Fuc(a1-6)]GlcNAc(b1-4)[Fuc(a1-6)]GlcNAc
In short: as §1

Fuc(a1-2)Gal(b1-4)GlcNAc = target: Fuc(a1-2)Gal(b1-4)GlcNAc
In short: as §1

[4] = target: Fuc(a1-2)Gal(b1-4)GlcNAc6S
In short: as §1

[5] = target: Fuc(a1-2)Gal(b1-4)[Fuc(a1-3)]GlcNAc(b1-3)Gal(b1-4)[Fuc(a1-3)]GlcNAc(b1-3)Gal(b1-4)[Fuc(a1-3)]GlcNAc
In short: as §1

Fuc(a1-2)Gal6S(b1-4)Glc = target: Fuc(a1-2)Gal6S(b1-4)Glc
In short: as §1

[6] = target: Fuc(a1-2)[Gal(a1-3)]Gal(b1-4)GlcNAc
In short: as §1

[7] = target: Fuc(a1-2)[Gal(a1-3)]Gal(b1-4)GlcNAc(b1-2)Man
In short: as §1

[8] = target: Fuc(a1-2)[Gal(a1-3)]Gal(b1-4)[Fuc(a1-3)]Glc
In short: as §1

[9] = target: Fuc(a1-2)[GalNAc(a1-3)]Gal(b1-3)GlcNAc(b1-6)GalNAc
In short: as §1

[10] = target: Fuc(a1-2)[GalNAc(a1-3)]Gal(b1-4)GlcNAc(b1-3)GalNAc
In short: as §1

[11] = target: Fuc(a1-3)[Gal3S(b1-4)]GlcNAc6S
In short: as §1

[12] = target: Fuc(a1-3)[GalNAc(b1-4)]GlcNAc
In short: as §1

Fuc(a1-4)GlcNAc = target: Fuc(a1-4)GlcNAc
In short: as §1

Gal(a1-3)Gal(b1-4)Glc = target: Gal(a1-3)Gal(b1-4)Glc
In short: as §1

Gal(a1-3)Gal(b1-4)GlcNAc = target: Gal(a1-3)Gal(b1-4)GlcNAc
In short: as §1

[13] = target: Gal(a1-3)Gal(b1-4)GlcNAc(b1-2)Man
In short: as §1

[14] = target: Gal(a1-3)Gal(b1-4)GlcNAc(b1-2)Man(a1-3)[Gal(a1-3)Gal(b1-4)GlcNAc(b1-2)Man(a1-6)]Man(b1-4)GlcNAc(b1-4)GlcNAc
In short: as §1

[15] = target: Gal(b1-3)GalNAc(b1-3)Gal(a1-4)Gal(b1-4)Glc
In short: as §1

[16] = target: Gal(b1-3)GalNAc(b1-4)Gal(b1-4)Glc
In short: as §1

[17] = target: Gal(b1-3)GlcNAc(b1-2)Man(a1-3)[Gal(b1-3)GlcNAc(b1-2)Man(a1-6)]Man(b1-4)GlcNAc(b1-4)GlcNAc
In short: as §1

[18] = target: Gal(b1-3)GlcNAc(b1-3)GalNAc
In short: as §1

[19] = target: Gal(b1-3)[Fuc(a1-4)]GlcNAc(b1-2)Man
In short: as §1

[20] = target: Gal(b1-4)GlcNAc(a1-6)Gal(b1-4)GlcNAc
In short: as §1

[21] = target: Gal(b1-4)GlcNAc(b1-2)Man(a1-3)Man(b1-4)GlcNAc(b1-4)GlcNAc
In short: as §1

[22] = target: Gal(b1-4)GlcNAc(b1-2)Man(a1-3)[Gal(b1-4)GlcNAc(b1-2)Man(a1-6)]Man(b1-4)GlcNAc(b1-4)GlcNAc
In short: as §1

[23] = target: Gal(b1-4)GlcNAc(b1-2)Man(a1-3)[GlcNAc(b1-2)Man(a1-6)]Man(b1-4)GlcNAc(b1-4)GlcNAc
In short: as §1

[24] = target: Gal(b1-4)GlcNAc(b1-2)[Gal(b1-4)GlcNAc(b1-4)]Man(a1-3)[GlcNAc(b1-4)][Gal(b1-4)GlcNAc(b1-2)[Gal(b1-4)GlcNAc(b1-6)]Man(a1-6)]Man(b1-4)GlcNAc(b1-4)GlcNAc
In short: as §1

[25] = target: Gal(b1-4)GlcNAc(b1-3)Gal(b1-3)GalNAc
In short: as §1

[26] = target: Gal(b1-4)GlcNAc(b1-3)Gal(b1-4)Glc
In short: as §1

[27] = target: Gal(b1-4)GlcNAc(b1-3)Gal(b1-4)GlcNAc(b1-3)Gal(b1-4)GlcNAc(b1-3)Gal(b1-4)GlcNAc(b1-3)Gal(b1-4)GlcNAc(b1-2)[Gal(b1-4)GlcNAc(b1-3)Gal(b1-4)GlcNAc(b1-3)Gal(b1-4)GlcNAc(b1-3)Gal(b1-4)GlcNAc(b1-3)Gal(b1-4)GlcNAc(b1-6)]Man(a1-6)[Gal(b1-4)GlcNAc(b1-3)Gal(b1-4)GlcNAc(b1-3)Gal(b1-4)GlcNAc(b1-3)Gal(b1-4)GlcNAc(b1-3)Gal(b1-4)GlcNAc(b1-2)Man(a1-3)]Man(b1-4)GlcNAc(b1-4)[Fuc(a1-6)]GlcNAc
In short: as §1

[28] = target: Gal(b1-4)GlcNAc(b1-6)[Gal(b1-4)GlcNAc(b1-3)]GalNAc
In short: as §1

Gal6S(b1-4)Glc6S = target: Gal6S(b1-4)Glc6S
In short: as §1

[29] = target: GalNAc(b1-3)Gal(a1-4)Gal(b1-4)GlcNAc(b1-3)Gal(b1-4)Glc
In short: as §1

[30] = target: GalNAc(b1-4)GlcNAc(b1-2)Man(a1-3)[GalNAc(b1-4)GlcNAc(b1-2)Man(a1-6)]Man(b1-4)GlcNAc(b1-4)GlcNAc
In short: as §1

Glc(b1-4)Glc = target: Glc(b1-4)Glc
In short: as §1

[31] = target: GlcNAc(a1-4)Gal(b1-4)GlcNAc(b1-3)Gal(b1-4)[Fuc(a1-3)]GlcNAc(b1-3)Gal(b1-4)[Fuc(a1-3)]GlcNAc
In short: as §1

[32] = target: GlcNAc(b1-2)[GlcNAc(b1-4)]Man(a1-3)[GlcNAc(b1-4)][GlcNAc(b1-2)[GlcNAc(b1-6)]Man(a1-6)]Man(b1-4)GlcNAc(b1-4)GlcNAc
In short: as §1

[33] = target: GlcNAc(b1-3)Gal(b1-4)GlcNAc(b1-3)Gal(b1-4)GlcNAc(b1-3)GalNAc
In short: as §1

[34] = target: Neu5Ac(a2-3)Gal(b1-3)GalNAc(b1-3)Gal(a1-4)Gal(b1-4)Glc
In short: as §1

[35] = target: Neu5Ac(a2-3)Gal(b1-3)GlcNAc(b1-3)GalNAc
In short: as §1

[36] = target: Neu5Ac(a2-3)Gal(b1-4)GlcNAc(b1-2)[Neu5Ac(a2-3)Gal(b1-4)GlcNAc(b1-6)]Man(a1-6)[Neu5Ac(a2-3)Gal(b1-4)GlcNAc(b1-2)Man(a1-3)]Man(b1-4)GlcNAc(b1-4)GlcNAc
In short: as §1

[37] = target: Neu5Ac(a2-3)Gal(b1-4)GlcNAc(b1-3)Gal(b1-4)GlcNAc(b1-3)Gal(b1-4)GlcNAc(b1-2)Man(a1-3)[Neu5Ac(a2-3)Gal(b1-4)GlcNAc(b1-3)Gal(b1-4)GlcNAc(b1-3)Gal(b1-4)GlcNAc(b1-2)Man(a1-6)]GalNAc
In short: as §1

[38] = target: Neu5Ac(a2-3)[GalNAc(b1-4)]Gal(b1-4)Glc
In short: as §1

[39] = target: Neu5Ac(a2-6)Gal(b1-4)GlcNAc(b1-2)Man(a1-3)[Man(a1-6)]Man(b1-4)GlcNAc(b1-4)GlcNAc
In short: as §1

[40] = target: Neu5Ac(a2-6)Gal(b1-4)GlcNAc(b1-2)Man(a1-3)[Neu5Ac(a2-3)Gal(b1-4)GlcNAc(b1-2)Man(a1-6)]Man(b1-4)GlcNAc(b1-4)GlcNAc
In short: as §1

[41] = target: Neu5Ac(a2-6)Gal(b1-4)GlcNAc(b1-2)[Neu5Ac(a2-6)Gal(b1-4)GlcNAc(b1-4)]Man(a1-3)[GlcNAc(b1-4)][Neu5Ac(a2-6)Gal(b1-4)GlcNAc(b1-2)[Neu5Ac(a2-6)Gal(b1-4)GlcNAc(b1-6)]Man(a1-6)]Man(b1-4)GlcNAc(b1-4)GlcNAc
In short: as §1

[42] = target: Neu5Ac(a2-6)Gal(b1-4)GlcNAc(b1-3)Gal(b1-4)GlcNAc(b1-3)GalNAc
In short: as §1

[43] = target: Neu5Ac(a2-6)Gal(b1-4)GlcNAc(b1-6)[Gal(b1-3)GlcNAc(b1-3)]Gal(b1-4)Glc
In short: as §1

[44] = target: Neu5Ac(a2-6)Gal(b1-4)GlcNAc(b1-6)[Gal(b1-3)]GalNAc
In short: as §1

[45] = target: Neu5Ac(a2-8)Neu5Ac(a2-8)Neu5Ac(a2-8)Neu5Ac(a2-3)[GalNAc(b1-4)]Gal(b1-4)Glc
In short: as §1

[46] = target: Neu5Gc(a2-8)Neu5Gc(a2-3)Gal(b1-4)GlcNAc
In short: as §1

B1: PX14343C-bfa-541-26-541 (Bacteroides fragilis) (protein)
chain: KAPLDEIADDSFWSDETLVKYYVNDLYSEISVDGLQLQENRSDNSVSAQRDKYRASWFKFNYDMVSASDPQDDDVWEDYYVKVRKCNRFFERIGTSTIEESEKSRLTGEVHFLRAMFYFEMVKRYGGVILLDKVLTMEDNWEIPRSSEKECYDFILEDLKKATEMLPASYGSREKGRATKGAAYALKSRVELYDKRYEDVIKSCAEVYKLGYELVDGTTPEKYRSIWWTTNKDNKEIIFDVQYKSPDVYNNMMVCNMVTYINDKYGDRGWGGLGPTQELIDAFEMADGTPATQYSQAPADQVFDINTCGIYEGREPRFYANIVFHGSQIFFNADKGAVTVDRYLMDTPDKGDGSLTGYNVWKWIDYDNYNYPYAGAGSPDFSTNWIILRYAEIYLNDAEARLETGDVEGARKAVNMIRQRVGLPDLTESDPEKLRELIRKERRIEFAFEEQRFYDVRRWKIGPETQTTLHGVRFVSPTEFKVTKTDIRTWNDRLYLTPVPHDEIVRSSVLKQNLGY
glycan array binding signal (z-score) [1]: 1.52 | glycan array binding signal (z-score) (Fuc(a1-2)Gal(b1-3)GlcNAc): 0.399 | glycan array binding signal (z-score) [2]: -0.05 | glycan array binding signal (z-score) [3]: 0.403 | glycan array binding signal (z-score) (Fuc(a1-2)Gal(b1-4)GlcNAc): -0.892 | glycan array binding signal (z-score) [4]: -0.542 | glycan array binding signal (z-score) [5]: -0.071 | glycan array binding signal (z-score) (Fuc(a1-2)Gal6S(b1-4)Glc): 3.12 | glycan array binding signal (z-score) [6]: -0.674 | glycan array binding signal (z-score) [7]: -0.447 | glycan array binding signal (z-score) [8]: -0.83 | glycan array binding signal (z-score) [9]: 0.051 | glycan array binding signal (z-score) [10]: 0.855 | glycan array binding signal (z-score) [11]: -0.963 | glycan array binding signal (z-score) [12]: 0.848 | glycan array binding signal (z-score) (Fuc(a1-4)GlcNAc): -0.619 | glycan array binding signal (z-score) (Gal(a1-3)Gal(b1-4)Glc): -0.559 | glycan array binding signal (z-score) (Gal(a1-3)Gal(b1-4)GlcNAc): 7.53 | glycan array binding signal (z-score) [13]: -1.04 | glycan array binding signal (z-score) [14]: 2.85 | glycan array binding signal (z-score) [15]: -0.233 | glycan array binding signal (z-score) [16]: -0.284 | glycan array binding signal (z-score) [17]: 2.98 | glycan array binding signal (z-score) [18]: 0.08 | glycan array binding signal (z-score) [19]: -0.63 | glycan array binding signal (z-score) [20]: 8.35 | glycan array binding signal (z-score) [21]: 0.345 | glycan array binding signal (z-score) [22]: -1.05 | glycan array binding signal (z-score) [23]: -1.28 | glycan array binding signal (z-score) [24]: 3.53 | glycan array binding signal (z-score) [25]: -0.401 | glycan array binding signal (z-score) [26]: 0.261 | glycan array binding signal (z-score) [27]: 0.758 | glycan array binding signal (z-score) [28]: 0.249 | glycan array binding signal (z-score) (Gal6S(b1-4)Glc6S): 1.46 | glycan array binding signal (z-score) [29]: -0.667 | glycan array binding signal (z-score) [30]: 3.4 | glycan array binding signal (z-score) (Glc(b1-4)Glc): -0.686 | glycan array binding signal (z-score) [31]: 1.91 | glycan array binding signal (z-score) [32]: 0.147 | glycan array binding signal (z-score) [33]: -0.553 | glycan array binding signal (z-score) [34]: 0.978 | glycan array binding signal (z-score) [35]: 0.246 | glycan array binding signal (z-score) [36]: 0.43 | glycan array binding signal (z-score) [37]: 5.05 | glycan array binding signal (z-score) [38]: 3.41 | glycan array binding signal (z-score) [39]: 3.29 | glycan array binding signal (z-score) [40]: 0.23 | glycan array binding signal (z-score) [41]: -0.339 | glycan array binding signal (z-score) [42]: -0.036 | glycan array binding signal (z-score) [43]: 5.89 | glycan array binding signal (z-score) [44]: -0.647 | glycan array binding signal (z-score) [45]: 1.9 | glycan array binding signal (z-score) [46]: -0.342
